Consider 34 compounds from ChEMBL document CHEMBL1961873, “Compounds: GSK PKIS; Assays: Nanosyn kinase panel” (2012).

The target of the first test is T1, Aurora kinase C (Homo sapiens) (UniProt Q9UQB9).
T1 sequence (whole entry): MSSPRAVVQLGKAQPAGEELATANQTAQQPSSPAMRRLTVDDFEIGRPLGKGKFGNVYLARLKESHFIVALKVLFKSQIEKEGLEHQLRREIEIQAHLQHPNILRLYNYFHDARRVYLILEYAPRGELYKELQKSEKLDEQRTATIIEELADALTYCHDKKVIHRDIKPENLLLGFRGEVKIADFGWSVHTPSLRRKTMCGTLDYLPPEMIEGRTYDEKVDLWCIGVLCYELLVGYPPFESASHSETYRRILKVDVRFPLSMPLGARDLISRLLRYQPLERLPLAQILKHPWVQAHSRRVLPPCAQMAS
The conditions noted are these: at 0.1 µM.
The term inhibition denotes the change of the read-out against control, counted positive when it falls. With `NC(=O)c1ccc(Oc2nccc(-c3c(-c4ccc(F)cc4)ncn3C3CCNCC3)n2)cc1`, the inhibition worked out at 2.2%.

Take `Fc1ccc(-c2ncn(CCCN3CCOCC3)c2-c2ccncc2)cc1`: the inhibition is -0.04%.

Take `COc1cccc(/C=N/Nc2ncnc3c2cnn3-c2cccc(OC)c2)c1`: the inhibition turned out to be 0.31%.

As to `N#Cc1ccc(Oc2nccc(-c3c(-c4ccc(F)cc4)ncn3C3CCNCC3)n2)cc1`, the inhibition worked out at 0.14%.

On to `COc1ccc(-c2ccc3c(NC(=O)C4CC4)n[nH]c3n2)cc1`, for which the inhibition is -5.01%.

On to `O=C(Nc1n[nH]c2cc(-c3ccccc3)ccc12)C1CC1`, for which the inhibition is 0.96%.

Take `COC(=O)Nc1nc2ccc(Sc3ccc(NC(=O)Nc4cc(C(F)(F)F)ccc4F)cc3)cc2[nH]1`: the inhibition is 1.09%.

For `O=C1Nc2ccc(I)cc2C1=Cc1cc(Br)c(O)c(Br)c1`, the inhibition came out at 0.09%.

`Clc1ccc(CNc2nccc(-c3cnn4ncccc34)n2)cc1`: the inhibition was 2.6%.

As to `C/C(Nc1ccc(S(N)(=O)=O)cc1)=C1/C(=O)Nc2ccccc21`, the inhibition amounted to 7.34%.

For the compound `CCc1nccc2c1nc(-c1nonc1N)n2CC`, the inhibition amounted to 0.67%.

Regarding `NC(=O)c1cc(-c2ccncc2)cc(-c2ccccc2)c1N`, the inhibition was found to be 1.71%.

For the compound `COc1cc(Nc2ncc(-c3ccccc3)o2)cc(OC)c1OC`, the inhibition turned out to be 8.67%.

Turning to `NS(=O)(=O)c1ccc(N/N=C2\C(=O)Nc3ccc(-c4cnco4)cc32)cc1`, the inhibition is -3.12%.

Take `COc1cc2ncn(-c3cc(OCCc4ccccc4)c(C(N)=O)s3)c2cc1OC`: the inhibition was determined as 1.23%.

For the compound `Cc1nnc(-c2ccc(C)c(-c3ccc(C(=O)NCc4ccc(Cl)cc4)cc3)c2)o1`, the inhibition was -2.03%.

On to `C#Cc1cccc(Nc2ncnc3ccc(OCCCCNCCS(C)(=O)=O)cc23)c1`, for which the inhibition was -2.83%.

On to `COc1cccc(-n2cnc3c(N/N=C/c4ccncc4)ncnc32)c1`, for which the inhibition stood at 0.73%.

Regarding `COc1ccc2cc(-c3c(-c4ccncc4)nc(-c4ccc(S(C)(=O)=O)cc4C)n3C)ccc2c1`, the inhibition came out at 1.31%.

Regarding `COc1ccc2ncn(-c3cc(O[C@H](C)c4ccccc4Cl)c(C(N)=O)s3)c2c1`, the inhibition was -3.77%.

With `O=C1NC(=O)C(c2cccc(Cl)c2)=C1Nc1ccc(Cl)c(C(=O)O)c1`, the inhibition worked out at 5.84%.

On to `CN1CCN(CCCNc2nc3ccc(Oc4ccc(NC(=O)Nc5cc(C(F)(F)F)ccc5F)cc4)cc3[nH]2)CC1`, for which the inhibition is -5.06%.

In the case of `C[C@@H](Oc1cc(-n2cnc3ccc(OC4CCN(C)CC4)cc32)sc1C(N)=O)c1ccccc1Cl`, the inhibition is -3.34%.

As to `c1ccc(Oc2ccc(Nc3ncc(-c4ccccc4)o3)cc2)cc1`, the inhibition worked out at 0.67%.

In the case of `CN(C)CCCNc1nccc(-c2c(-c3ccc(F)cc3)nn3cc(C(F)(F)F)ccc23)n1`, the inhibition is -1.31%.

As to `COc1cc2ncn(-c3cc(OCc4ccccc4C(F)(F)F)c(C(C)=O)s3)c2cc1OC`, the inhibition was 3%.

Consider `COc1ccc2cc(-c3c(-c4ccncc4)nc(-c4ccc([S+](C)[O-])cc4C)n3C)ccc2c1` (configuration not stated), for which the inhibition is -0.11%.

For the compound `Fc1ccc(-c2ncn(C3CCNCC3)c2-c2ccnc(Oc3ccc4c(c3)OCO4)n2)cc1`, the inhibition worked out at 7.07%.

Regarding `NC(=O)c1cc(-c2ccc(F)cc2)cc(-c2ccncc2)c1N`, the inhibition was -0.44%.

As for `CCC(=O)Nc1ccc(C)c(-c2ccc(C(=O)NCC3CC3)cc2)c1`, the inhibition is -1.01%.

For `c1ccc(-c2n[nH]cc2-c2ccnc(-c3ccc(OCCN4CCOCC4)cc3)c2)nc1`, the inhibition came to 5.43%.

`O=C(NCC1CC1)c1ccc(-c2cccc(C(=O)NC3CC3)c2)cc1`: the inhibition amounted to 0.57%.

`NC(=O)Cc1ccccc1Oc1nccc(-c2c(-c3ccc(F)cc3)ncn2C2CCNCC2)n1`: the inhibition was -0.43%.

For another test, the target named is T1, Aurora kinase C (Homo sapiens). The conditions noted are these: at 1 µM.
With `NC(=O)c1ccc(Oc2nccc(-c3c(-c4ccc(F)cc4)ncn3C3CCNCC3)n2)cc1`, the inhibition is 0.43%.

Consider `Fc1ccc(-c2ncn(CCCN3CCOCC3)c2-c2ccncc2)cc1`, for which the inhibition was determined as 10.1%.

Consider `COc1cccc(/C=N/Nc2ncnc3c2cnn3-c2cccc(OC)c2)c1`, for which the inhibition came out at 3.9%.

Regarding `N#Cc1ccc(Oc2nccc(-c3c(-c4ccc(F)cc4)ncn3C3CCNCC3)n2)cc1`, the inhibition came out at 3.86%.

`COc1ccc(-c2ccc3c(NC(=O)C4CC4)n[nH]c3n2)cc1`: the inhibition was 8.55%.

On to `O=C(Nc1n[nH]c2cc(-c3ccccc3)ccc12)C1CC1`, for which the inhibition was 9.67%.

`COC(=O)Nc1nc2ccc(Sc3ccc(NC(=O)Nc4cc(C(F)(F)F)ccc4F)cc3)cc2[nH]1`: the inhibition was determined as 6.4%.

Consider `CN(c1ccc(NC(=O)Nc2c(Cl)cccc2Cl)cc1)c1ccnc(Nc2cccc(CS(C)(=O)=O)c2)n1`, for which the inhibition came out at 104%.

In the case of `O=C1Nc2ccc(I)cc2C1=Cc1cc(Br)c(O)c(Br)c1`, the inhibition turned out to be 4.11%.

As to `Clc1ccc(CNc2nccc(-c3cnn4ncccc34)n2)cc1`, the inhibition was 4.42%.

Consider `C/C(Nc1ccc(S(N)(=O)=O)cc1)=C1/C(=O)Nc2ccccc21`, for which the inhibition was 85.7%.

In the case of `CCc1nccc2c1nc(-c1nonc1N)n2CC`, the inhibition turned out to be 5.21%.

In the case of `NC(=O)c1cc(-c2ccncc2)cc(-c2ccccc2)c1N`, the inhibition came out at 5.08%.

Regarding `COc1cc(Nc2ncc(-c3ccccc3)o2)cc(OC)c1OC`, the inhibition worked out at 71.8%.

Consider `NS(=O)(=O)c1ccc(N/N=C2\C(=O)Nc3ccc(-c4cnco4)cc32)cc1`, for which the inhibition was 11.5%.

Consider `COc1cc2ncn(-c3cc(OCCc4ccccc4)c(C(N)=O)s3)c2cc1OC`, for which the inhibition turned out to be 8.14%.

Take `Cc1nnc(-c2ccc(C)c(-c3ccc(C(=O)NCc4ccc(Cl)cc4)cc3)c2)o1`: the inhibition is -9.49%.

As for `C#Cc1cccc(Nc2ncnc3ccc(OCCCCNCCS(C)(=O)=O)cc23)c1`, the inhibition was -5.69%.

As to `COc1cccc(-n2cnc3c(N/N=C/c4ccncc4)ncnc32)c1`, the inhibition was -1.49%.

In the case of `COc1ccc2cc(-c3c(-c4ccncc4)nc(-c4ccc(S(C)(=O)=O)cc4C)n3C)ccc2c1`, the inhibition stood at 12.7%.

For `COc1ccc2ncn(-c3cc(O[C@H](C)c4ccccc4Cl)c(C(N)=O)s3)c2c1`, the inhibition was determined as 1.77%.

Turning to `O=C1NC(=O)C(c2cccc(Cl)c2)=C1Nc1ccc(Cl)c(C(=O)O)c1`, the inhibition is -0.75%.

`CN1CCN(CCCNc2nc3ccc(Oc4ccc(NC(=O)Nc5cc(C(F)(F)F)ccc5F)cc4)cc3[nH]2)CC1`: the inhibition was 23.7%.

As to `C[C@@H](Oc1cc(-n2cnc3ccc(OC4CCN(C)CC4)cc32)sc1C(N)=O)c1ccccc1Cl`, the inhibition is -1.29%.

As for `c1ccc(Oc2ccc(Nc3ncc(-c4ccccc4)o3)cc2)cc1`, the inhibition was -1.26%.

Take `CN(C)CCCNc1nccc(-c2c(-c3ccc(F)cc3)nn3cc(C(F)(F)F)ccc23)n1`: the inhibition was -0.03%.

In the case of `COc1cc2ncn(-c3cc(OCc4ccccc4C(F)(F)F)c(C(C)=O)s3)c2cc1OC`, the inhibition came to 11.9%.

Turning to `COc1ccc2cc(-c3c(-c4ccncc4)nc(-c4ccc([S+](C)[O-])cc4C)n3C)ccc2c1` (configuration not stated), the inhibition is 2.95%.

As to `Fc1ccc(-c2ncn(C3CCNCC3)c2-c2ccnc(Oc3ccc4c(c3)OCO4)n2)cc1`, the inhibition worked out at 11.4%.

Turning to `NC(=O)c1cc(-c2ccc(F)cc2)cc(-c2ccncc2)c1N`, the inhibition is -4.53%.

On to `CCC(=O)Nc1ccc(C)c(-c2ccc(C(=O)NCC3CC3)cc2)c1`, for which the inhibition was found to be 3.82%.

As to `c1ccc(-c2n[nH]cc2-c2ccnc(-c3ccc(OCCN4CCOCC4)cc3)c2)nc1`, the inhibition was 18.2%.

Regarding `O=C(NCC1CC1)c1ccc(-c2cccc(C(=O)NC3CC3)c2)cc1`, the inhibition came to 11.8%.

In the case of `NC(=O)Cc1ccccc1Oc1nccc(-c2c(-c3ccc(F)cc3)ncn2C2CCNCC2)n1`, the inhibition amounted to 8.16%.
